Bead autofluor: flagged as autofluorescent in microsphere protease counterscreen; compound autofluorescence counterscreen, microsphere flow cytometry; hits give high values; fluorescence intensity (concentration not given with the values); hit rate 3.1% among 360,000; in the data active = fluorescence intensity above about 16000; inconclusive = no clear call, values can overlap the other calls
BoNT-A LC inh2: blocks Botulinum neurotoxin A light chain protease; multiplex microsphere protease substrate cleavage, flow cytometry; inhibition, % at 10 µM; hit rate 0.17% among 360,000; AID 588499; note: plate controls were buffer without enzyme for full effect and enzyme alone for no effect
DUSP3 inh: DUSP3 (human) phosphatase inhibition. recombinant VHR phosphatase, pNPP absorbance. inhibition, % at 13.3 µM. AID 1654. P51452. hit rate 0.52% among 290,000; in the data active = inhibition above about 50%
SARS 3CLpro inh: SARS-CoV 3CLpro protease inhibition; P0C6X7; recombinant SARS-CoV 3CLpro, quenched FRET peptide cleavage; inhibition, % at 6 µM; hit rate 0.14% among 290,000; AID 1706; in the data active = inhibition above about 12%
BoNT F protease: blocks Botulinum neurotoxin F light chain protease | Multiplex microsphere protease cleavage assay, flow cytometry | inhibition, % at 10 µM | hit rate 0.22% among 360,000 | AID 588497; in the data active = inhibition above about 35%, passing the limit was not always enough; inconclusive = no clear call, values can overlap the other calls; note: plate controls were buffer without enzyme for full effect and enzyme alone for no effect
Anthrax LF prot: blocks Bacillus anthracis lethal factor protease. AID 588501. P15917. multiplex microsphere protease cleavage assay, LF. hit rate 0.12% among 360,000. inhibition, % at 10 µM; note: plate controls were buffer without enzyme for full effect and enzyme alone for no effect
Target sequence (P15917 whole entry, looked up): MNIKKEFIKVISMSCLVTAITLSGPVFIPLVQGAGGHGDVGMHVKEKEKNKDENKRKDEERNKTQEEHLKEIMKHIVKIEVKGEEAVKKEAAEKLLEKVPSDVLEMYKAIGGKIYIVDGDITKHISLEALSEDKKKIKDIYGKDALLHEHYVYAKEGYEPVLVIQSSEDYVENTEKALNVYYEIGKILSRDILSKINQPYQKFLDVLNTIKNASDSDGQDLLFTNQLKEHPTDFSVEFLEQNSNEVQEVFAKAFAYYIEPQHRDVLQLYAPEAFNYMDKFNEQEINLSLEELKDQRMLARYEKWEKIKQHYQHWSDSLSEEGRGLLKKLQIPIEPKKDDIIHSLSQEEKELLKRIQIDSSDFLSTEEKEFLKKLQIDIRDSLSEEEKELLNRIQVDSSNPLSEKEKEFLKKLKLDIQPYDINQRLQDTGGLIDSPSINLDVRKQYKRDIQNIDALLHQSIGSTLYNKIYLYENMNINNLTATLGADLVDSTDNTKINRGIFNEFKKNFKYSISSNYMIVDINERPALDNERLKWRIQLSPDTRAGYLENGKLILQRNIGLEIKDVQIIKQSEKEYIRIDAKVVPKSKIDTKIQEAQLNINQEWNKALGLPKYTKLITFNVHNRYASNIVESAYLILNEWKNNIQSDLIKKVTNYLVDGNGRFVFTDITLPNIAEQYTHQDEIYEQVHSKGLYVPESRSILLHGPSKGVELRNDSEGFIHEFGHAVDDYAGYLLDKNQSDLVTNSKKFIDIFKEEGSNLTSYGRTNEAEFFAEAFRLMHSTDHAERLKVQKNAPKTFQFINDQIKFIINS
Active calls of the source: *; i = inactive; ? = inconclusive; · = no result given. Sampled rows, rich in hits. Any-hit rate of the full collection: about 3.9%. Cut-off read from the data, not from the text of the source, unless noted: active = inhibition above about 30%; inconclusive = no clear call, values can overlap the other calls; inactive = below that.

SMILES	Bead autofluor	BoNT-A LC inh2	DUSP3 inh	SARS 3CLpro inh	BoNT F protease	Anthrax LF prot
O=C(NCCCN1CCOCC1)c1ccc2c(c1)N(Cc1cccc(Cl)c1)C(=O)c1ccccc1S2=O (configuration not stated)	5409	-2	12	5	-5	-2
CCn1c(SCC(=O)Nc2ccc3c(c2)OCCO3)nnc1-c1ccccn1	13400	-2	18	1	-31	-2
Cc1cc(=O)n(-c2ccc3ccccc3n2)[nH]1	17043*	0	6	-5	0	1
COc1ccc(C(C)(C)C)cc1NC(=O)c1ccoc1C	21536*	1	-1	0	-1	-9
NNC(=O)c1ccc(NS(=O)(=O)c2ccc(Br)cc2)cc1	·	·	30	-2	·	·
CN(C(=O)COC(=O)/C=C/c1ccc(Cl)c(Cl)c1)c1c(N)n(Cc2ccccc2)c(=O)[nH]c1=O	4146	2	·	·	14	-2
COc1ccc(F)cc1S(=O)(=O)N1CC(C)CC(C)C1 (configuration not stated)	20024*	-1	8	1	-3	-5
Cc1ccc(CNC(=O)CCn2nc(-c3ccc(Cl)cc3)ccc2=O)cc1	18881*	2	14	-3	0	-2
COC(=O)C1CCN(C(=O)/C=C/c2ccc(OC)cc2)CC1	?	-21	-10	5	i	35*
CCCCCOC(=O)CSc1n[nH]c(=O)[nH]c1=O	22105*	2	7	-5	4	2
O=C(NNC(=O)c1cc2ccccc2[nH]1)OCc1ccccc1	4145	-1	·	·	2	-1
CNC(=O)CCCc1nc(-c2ccccc2Cl)no1	17469*	-6	42	3	-10	-5
CCCN(CCC)CCNC(=O)C(NS(=O)(=O)c1ccc2c(c1)CCC(=O)N2)c1ccccc1 (configuration not stated)	23934*	-2	-17	-4	-4	-3
CSc1ccccc1-n1nnnc1SCC(=O)Nc1ccccc1C	20932*	0	-20	4	-1	0
COc1cc(Cl)c(C)cc1NC(=O)CCCN1C(=O)CCC1=O	19155*	1	23	4	-2	-3
CCOc1ccc(S(=O)(=O)n2cc(-c3ccccc3)c(N)n2)cc1	23986*	-2	10	2	-4	-3
CCOC(=O)c1ccc(NCCc2ccc(OC)c(OC)c2)c(N)c1	3476	5	74	4	-22	1
COc1ccc(CCNC(=O)c2nonc2N)cc1	6706	0	18	-4	9	-6
O=C1NC(=O)C2(CCCC2c2ccccc2)N1 (configuration not stated)	3623	0	·	·	1	0
C=C(C)CSc1nc2c(c(=O)[nH]c(=O)n2C)n1Cc1ccccc1	5152	0	18	·	-1	-7
CCC(NC(=O)NC1=NCCS1)(C(F)(F)F)C(F)(F)F	4140	0	57*	1	-2	2
Cc1ccc(-c2[nH]nc3c2C(c2cccnc2)C(C#N)=C(N)O3)cc1 (configuration not stated)	23057*	?	8	0	0	-3
CCCn1c2ccccc2c2cnn(CC(=O)NCCCN3C(C)CCCC3C)c(=O)c21 (configuration not stated)	6974	2	48	2	-4	1
CCOC(=O)C1CCN(c2ncnc3c2cnn3C)CC1	3251	-1	20	3	8	-14
Cc1cc(NS(=O)(=O)c2ccc(NC(=O)CCN3C(=O)c4ccccc4C3=O)cc2)no1	9805	0	9	-4	1	0
SMILES	Bead autofluor	BoNT-A LC inh2	DUSP3 inh	SARS 3CLpro inh	BoNT F protease	Anthrax LF prot
O=C(Cc1nc(-c2cnccn2)no1)NNC(=O)Nc1ccccc1	4072	?	37	2	?	35*
Cc1ccc(-c2noc(CN(C(=O)c3cccc(Br)c3)C(C)C)n2)cc1	5996	0	27	-2	3	-4
O=C(CCCc1nc(-c2ccccc2)no1)NCc1cccnc1	24495*	?	-8	2	-8	0
O=C(Cn1cc([N+](=O)[O-])cn1)Nc1ccn(Cc2c(F)c(F)cc(F)c2F)n1	23297*	?	-23	-2	3	-2
Cn1cc(C(=O)C(=O)N2CCc3ccccc32)c2ccccc21	5230	1	-11	-2	5	-6
Cc1cc(C)c2c(N)c3cccc(C)c3nc2n1	1917	6	3	6	-58	-7
c1ccc(Oc2cnc3ccccc3n2)cc1	23310*	1	27	-2	1	-1
CC(=O)c1nnn(-c2nc(N)nc(N(c3ccccc3)c3ccccc3)n2)c1C	22006*	?	16	-1	-1	-2
COc1cc(NC(=O)CN2CC(c3ccccc3)CC2=O)cc(OC)c1 (configuration not stated)	5866	0	-8	2	0	-5
Fc1cccc(Cl)c1CNCc1ccccc1Cl	3202	0	-29	-2	-8	1
CC(C)C(NC(=O)c1ccc(S(=O)(=O)N2CCOCC2)cc1)c1nc2ccccc2[nH]1 (configuration not stated)	22568*	0	-7	-3	-3	-3
CCc1c(C)nc(N)nc1N1N=C1SCC#N	22462*	2	4	2	2	-2
Cc1c(CCO)c(=O)[nH]n1C(=O)c1ccc(F)cc1	23529*	0	24	0	-2	-5
CCOc1ccc(NC(=O)CSc2nnc(C3CC3)n2N)cc1	23438*	0	8	-1	2	0
O=C(NC1CC1)C1CCN(c2ccc(S(=O)(=O)N3CCOCC3)cc2Cl)CC1	22681*	1	36	0	-1	-6
CCN(CC)S(=O)(=O)c1ccc(F)cc1	17034*	?	-9	-3	-2	0
COCCCn1c(SCC(=O)Nc2ccc(C)cc2)nc2ccccc2c1=O	2514	0	8	6	-2	0
CCC(=O)c1ccc2c(c1)OCCO2	4283	-3	17	3	?	-5
CCC1CCCCN1S(=O)(=O)c1ccc(NC(=O)C2CC(=O)N(C(C)(C)C)C2)cc1 (configuration not stated)	4097	-2	·	·	-17	1
COC(=O)C1=CN(CC2CCCO2)C=C(C(=O)OC)C1c1cccc(O)c1 (configuration not stated)	3793	0	12	0	2	0
CCC(C)NS(=O)(=O)c1ccc(S(=O)(=O)N2CCCC3(CCCCC3)C2)cc1 (configuration not stated)	21732*	2	-6	3	0	-5
CCN(CC)C(=O)CSc1nc(N)c(C#N)c(-c2cccs2)c1C#N	21936*	?	4	5	-1	-2
O=C(CCC(=O)OCC(=O)c1cccc([N+](=O)[O-])c1)Nc1ccccc1Cl	25045*	-4	-7	-3	-7	-2
